{"source": "the OligoGym collection", "data": [{"molecular_target": "RNF167", "experiment": "pooled miR-30 sensor sort-seq; sequence = guide strand", "conditions": "shRNA", "values": [{"sequence": "TTCCTCACTATTCCACACCATG", "sensor-assay potency score (higher = more potent)": -1.35}, {"sequence": "TTCCGGGTCTGAGTGAGCCAGG", "sensor-assay potency score (higher = more potent)": -1.12}, {"sequence": "TTGGTAAGTCGATTCCGCTGGA", "sensor-assay potency score (higher = more potent)": 0.395}, {"sequence": "AAGACTGACCCATTGACCGGGG", "sensor-assay potency score (higher = more potent)": -0.25}, {"sequence": "TTCCTCTTGGTCTTCGTCCCCA", "sensor-assay potency score (higher = more potent)": -0.474}, {"sequence": "TTTGGTAAGTCGATTCCGCTGG", "sensor-assay potency score (higher = more potent)": 0.435}, {"sequence": "TACAACGAGCTATCATTACTGC", "sensor-assay potency score (higher = more potent)": -0.205}, {"sequence": "ATGTGTAGGAATCTGTTTCAGT", "sensor-assay potency score (higher = more potent)": -0.804}, {"sequence": "TTGTGTACTACAGCGGCACCAT", "sensor-assay potency score (higher = more potent)": -0.0886}, {"sequence": "TCACATTGTGTACTACAGCGGC", "sensor-assay potency score (higher = more potent)": -0.461}, {"sequence": "TACTCGGAGCTTCTCTCCCCAA", "sensor-assay potency score (higher = more potent)": -1.19}]}, {"molecular_target": "RNF170", "experiment": "pooled miR-30 sensor sort-seq; sequence = guide strand", "conditions": "shRNA", "values": [{"sequence": "TTAATCTAAGTAATTCTGGGGA", "sensor-assay potency score (higher = more potent)": 0.33}, {"sequence": "ATGCAATCTCAGAACATCCTGA", "sensor-assay potency score (higher = more potent)": -0.378}, {"sequence": "TAATTAATCTAAGTAATTCTGG", "sensor-assay potency score (higher = more potent)": -0.536}, {"sequence": "TAGATCCATAATTCTCTCCATA", "sensor-assay potency score (higher = more potent)": -0.793}, {"sequence": "TATATTATCATATAGGTACCTG", "sensor-assay potency score (higher = more potent)": -0.52}, {"sequence": "TATAACTGAATCATCATCCAGT", "sensor-assay potency score (higher = more potent)": 0.606}, {"sequence": "TAAGATAGAAAAAAGCTCCCAT", "sensor-assay potency score (higher = more potent)": 0.565}, {"sequence": "TACATTAGCTCAGATATCCTAG", "sensor-assay potency score (higher = more potent)": 0.22}, {"sequence": "TAATATTAGAACTTCAAACATG", "sensor-assay potency score (higher = more potent)": -0.991}, {"sequence": "ATTCTCTCCATAATAGATCTGG", "sensor-assay potency score (higher = more potent)": -0.226}, {"sequence": "TTCCAGACAACATAGAATCAAG", "sensor-assay potency score (higher = more potent)": -0.928}, {"sequence": "TTATCATATAGGTACCTGCTGA", "sensor-assay potency score (higher = more potent)": -0.705}]}, {"molecular_target": "RNF19A", "experiment": "pooled miR-30 sensor sort-seq; sequence = guide strand", "conditions": "shRNA", "values": [{"sequence": "TTTGTGCTTTGAAACATCCTTG", "sensor-assay potency score (higher = more potent)": 0.0546}, {"sequence": "TAACATAATAGGAACACCGATA", "sensor-assay potency score (higher = more potent)": -0.784}, {"sequence": "TACATCTGCTTGTACTTCCAAC", "sensor-assay potency score (higher = more potent)": -0.763}, {"sequence": "ATTTCTTTCATACACAACCAAC", "sensor-assay potency score (higher = more potent)": -1.69}, {"sequence": "TTTGTTGTTCTAACAACTGTGC", "sensor-assay potency score (higher = more potent)": -0.162}, {"sequence": "TATATTTAGAGATAAAACCTAT", "sensor-assay potency score (higher = more potent)": -0.374}, {"sequence": "TTTTGTAATACTTATAACCTAA", "sensor-assay potency score (higher = more potent)": -0.606}, {"sequence": "TACAGTGGTAGCAAAACTCTGT", "sensor-assay potency score (higher = more potent)": 0.121}, {"sequence": "TTATATAAGCAGCACATCGTGG", "sensor-assay potency score (higher = more potent)": -0.73}, {"sequence": "TTGTCGAGCAGCATCACAGGTC", "sensor-assay potency score (higher = more potent)": 0.0826}, {"sequence": "TTGGGTTGTGTCTTGCTTCTGC", "sensor-assay potency score (higher = more potent)": 0.712}, {"sequence": "TCTGCTTGTACTTCCAACCTGT", "sensor-assay potency score (higher = more potent)": 0.605}]}, {"molecular_target": "RNF219", "experiment": "pooled miR-30 sensor sort-seq; sequence = guide strand", "conditions": "shRNA", "values": [{"sequence": "TTCACTTGAATTTTTTAGCTGT", "sensor-assay potency score (higher = more potent)": 0.783}, {"sequence": "ATACTTATCACTTCGTTCCAGG", "sensor-assay potency score (higher = more potent)": -0.456}, {"sequence": "TTGATATAGGTCTTTGTTCTTA", "sensor-assay potency score (higher = more potent)": -0.397}, {"sequence": "TAGCTTATCCACATCATCTTTC", "sensor-assay potency score (higher = more potent)": -0.402}, {"sequence": "TAAACAATCTATTTCGTCCTCA", "sensor-assay potency score (higher = more potent)": 0.474}]}]}
